Results as given in PubChem BioAssay.
Active and inactive are the calls of the source.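 Rule for the calls, unless noted: active = normalized viability below 100% at a tested concentration; inactive = the rest.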

Columns and labels:
[1] = ovarian cancer cell viability with rucaparib, profiling panel, oncology-focused library, rucaparib conditional (AID 1508598); details: patient-derived ovarian cancer cells, CellTiter-Glo viability, 144 h, stronger effect = lower value
[2] = molecular target: NAD(+) hydrolase SARM1 (Homo sapiens) (UniProt Q6SZW1); experiment: SARM1 TIR NADase inhibitors, cell lysate, NAD-Glo luminescence (AID 1508614;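 active = compound whose remaining NAD level is above about 45 nM, limit read from the data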;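 note: higher remaining NAD means stronger inhibition of SARM1 NADase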); details: SAM-TIR HEK293T lysate NADase, at 1 µM, stronger effect = higher value
[3] = at 0.000305 µM, OCI-C5x cells, with rucaparib 10 µM, 100% = cells with rucaparib alone
[4] = at 0.000305 µM, OCI-C5x cells, without rucaparib
[5] = at 0.000305 µM, OCI-P5x cells, with rucaparib 20 µM, 100% = cells with rucaparib alone
[6] = at 0.000305 µM, OCI-P5x cells, without rucaparib
[7] = at 0.00122 µM, OCI-C5x cells, with rucaparib 10 µM, 100% = cells with rucaparib alone
[8] = at 0.00122 µM, OCI-C5x cells, without rucaparib
[9] = at 0.00122 µM, OCI-P5x cells, with rucaparib 20 µM, 100% = cells with rucaparib alone
[10] = at 0.00122 µM, OCI-P5x cells, without rucaparib
[11] = at 0.00488 µM, OCI-C5x cells, with rucaparib 10 µM, 100% = cells with rucaparib alone
[12] = at 0.00488 µM, OCI-C5x cells, without rucaparib
[13] = at 0.00488 µM, OCI-P5x cells, with rucaparib 20 µM, 100% = cells with rucaparib alone
[14] = at 0.00488 µM, OCI-P5x cells, without rucaparib
[15] = at 0.0195 µM, OCI-C5x cells, with rucaparib 10 µM, 100% = cells with rucaparib alone
[16] = at 0.0195 µM, OCI-C5x cells, without rucaparib
[17] = at 0.0195 µM, OCI-P5x cells, with rucaparib 20 µM, 100% = cells with rucaparib alone
[18] = at 0.0195 µM, OCI-P5x cells, without rucaparib
[19] = at 0.0781 µM, OCI-C5x cells, with rucaparib 10 µM, 100% = cells with rucaparib alone
[20] = at 0.0781 µM, OCI-C5x cells, without rucaparib
[21] = at 0.0781 µM, OCI-P5x cells, with rucaparib 20 µM, 100% = cells with rucaparib alone
[22] = at 0.0781 µM, OCI-P5x cells, without rucaparib
[23] = at 0.313 µM, OCI-C5x cells, with rucaparib 10 µM, 100% = cells with rucaparib alone
[24] = at 0.313 µM, OCI-C5x cells, without rucaparib
[25] = at 0.313 µM, OCI-P5x cells, with rucaparib 20 µM, 100% = cells with rucaparib alone
[26] = at 0.313 µM, OCI-P5x cells, without rucaparib
[27] = at 1.25 µM, OCI-C5x cells, with rucaparib 10 µM, 100% = cells with rucaparib alone
[28] = at 1.25 µM, OCI-C5x cells, without rucaparib
[29] = at 1.25 µM, OCI-P5x cells, with rucaparib 20 µM, 100% = cells with rucaparib alone
[30] = at 1.25 µM, OCI-P5x cells, without rucaparib
[31] = at 5 µM, OCI-C5x cells, with rucaparib 10 µM, 100% = cells with rucaparib alone
[32] = at 5 µM, OCI-C5x cells, without rucaparib
[33] = at 5 µM, OCI-P5x cells, with rucaparib 20 µM, 100% = cells with rucaparib alone
[34] = at 5 µM, OCI-P5x cells, without rucaparib

NAD(+) hydrolase SARM1 (Homo sapiens), sequence (Q6SZW1 whole entry, looked up): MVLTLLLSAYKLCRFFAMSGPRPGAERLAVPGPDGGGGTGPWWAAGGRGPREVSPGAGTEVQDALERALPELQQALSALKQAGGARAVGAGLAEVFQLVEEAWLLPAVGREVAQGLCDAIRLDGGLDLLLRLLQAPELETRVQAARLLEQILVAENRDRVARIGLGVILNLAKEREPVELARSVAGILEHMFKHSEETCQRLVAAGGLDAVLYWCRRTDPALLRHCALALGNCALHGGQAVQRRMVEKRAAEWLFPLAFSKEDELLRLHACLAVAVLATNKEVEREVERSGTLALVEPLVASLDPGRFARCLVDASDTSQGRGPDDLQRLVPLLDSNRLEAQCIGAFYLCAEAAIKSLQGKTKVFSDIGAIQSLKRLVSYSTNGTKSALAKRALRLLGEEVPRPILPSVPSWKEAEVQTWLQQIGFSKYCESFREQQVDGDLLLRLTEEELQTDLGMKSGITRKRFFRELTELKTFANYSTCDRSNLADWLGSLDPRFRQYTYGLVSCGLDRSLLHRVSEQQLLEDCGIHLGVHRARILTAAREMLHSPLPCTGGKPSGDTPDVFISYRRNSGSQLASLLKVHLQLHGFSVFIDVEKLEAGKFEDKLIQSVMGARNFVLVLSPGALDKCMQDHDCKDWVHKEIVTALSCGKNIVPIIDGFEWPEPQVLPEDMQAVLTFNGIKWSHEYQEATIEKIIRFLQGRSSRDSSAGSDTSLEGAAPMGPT

CC(=O)OCC(=O)[C@]1(O)[C@H](C)C[C@H]2[C@@H]3CCC4=CC(=O)C=C[C@]4(C)[C@]3(F)[C@H](O)C[C@@]21C
active: viability [1, 18] 99.6% | viability [1, 22] 98.1% | viability [1, 26] 94.5% | viability [1, 29] 97.6% | viability [1, 30] 94.3% | viability [1, 33] 88.4% | viability [1, 34] 84.6%
inactive: viability [1, 3] 119% | viability [1, 4] 119% | viability [1, 5] 107% | viability [1, 6] 108% | viability [1, 7] 121% | viability [1, 8] 125% | viability [1, 9] 105% | viability [1, 10] 106% | viability [1, 11] 131% | viability [1, 12] 122% | viability [1, 13] 110% | viability [1, 14] 105% | viability [1, 15] 124% | viability [1, 16] 123% | viability [1, 17] 109% | viability [1, 19] 118% | viability [1, 20] 112% | viability [1, 21] 104% | viability [1, 23] 113% | viability [1, 24] 113% | viability [1, 25] 100% | viability [1, 27] 122% | viability [1, 28] 123% | viability [1, 31] 115% | viability [1, 32] 110%

N[C@@H]1CCCN(c2c(/C=C3\SC(=O)NC3=O)cccc2-c2ccccc2)C1
active: viability [1, 5] 96.6% | viability [1, 9] 98.1% | viability [1, 17] 96.9% | viability [1, 24] 99.1% | viability [1, 25] 91.3% | viability [1, 27] 93.8% | viability [1, 29] 91.3% | viability [1, 33] 74.6% | viability [1, 34] 97.5%
inactive: viability [1, 3] 108% | viability [1, 4] 122% | viability [1, 6] 112% | viability [1, 7] 116% | viability [1, 8] 121% | viability [1, 10] 111% | viability [1, 11] 119% | viability [1, 12] 119% | viability [1, 13] 103% | viability [1, 14] 108% | viability [1, 15] 105% | viability [1, 16] 108% | viability [1, 18] 111% | viability [1, 19] 108% | viability [1, 20] 115% | viability [1, 21] 101% | viability [1, 22] 109% | viability [1, 23] 105% | viability [1, 26] 106% | viability [1, 28] 103% | viability [1, 30] 106% | viability [1, 31] 115% | viability [1, 32] 119%

C[C@H]1C[C@H]2[C@@H]3CCC4=CC(=O)C=C[C@]4(C)[C@@]3(F)[C@@H](O)C[C@]2(C)[C@@]1(O)C(=O)COP(=O)(O)O
inactive: remaining NAD [2] 10 nM

CC(=O)O[C@]12CO[C@@H]1C[C@H](O)[C@]1(C)C(=O)[C@H](O)C3=C(C)[C@H](OC(=O)[C@H](O)[C@@H](NC(=O)OC(C)(C)C)c4ccccc4)C[C@](O)([C@H](OC(=O)c4ccccc4)C21)C3(C)C (some centres undefined)
active: viability [1, 7] 86.4% | viability [1, 8] 76% | viability [1, 9] 93% | viability [1, 10] 33.3% | viability [1, 11] 37.6% | viability [1, 12] 32.6% | viability [1, 13] 70.1% | viability [1, 14] 19.5% | viability [1, 15] 41.9% | viability [1, 16] 35.3% | viability [1, 17] 56.6% | viability [1, 18] 16.8% | viability [1, 19] 38.2% | viability [1, 20] 33.7% | viability [1, 21] 61.2% | viability [1, 22] 19.8% | viability [1, 23] 41.5% | viability [1, 24] 37.8% | viability [1, 25] 55.6% | viability [1, 26] 18.6% | viability [1, 27] 47.4% | viability [1, 28] 41.3% | viability [1, 29] 55.9% | viability [1, 30] 20.7% | viability [1, 31] 37.7% | viability [1, 32] 56.7% | viability [1, 33] 34.2% | viability [1, 34] 16.1%
inactive: viability [1, 3] 118% | viability [1, 4] 115% | viability [1, 5] 120% | viability [1, 6] 106%

CC(C)(C(=O)NCC(F)(F)C(F)(F)F)C(=O)N[C@H]1C(=O)Nc2ccccc2-c2ccccc21
inactive: viability [1, 3] 111% | viability [1, 4] 114% | viability [1, 5] 103% | viability [1, 6] 105% | viability [1, 7] 106% | viability [1, 8] 111% | viability [1, 9] 103% | viability [1, 10] 104% | viability [1, 11] 114% | viability [1, 12] 117% | viability [1, 15] 110% | viability [1, 16] 117% | viability [1, 19] 119% | viability [1, 20] 119% | viability [1, 23] 116% | viability [1, 24] 107% | viability [1, 27] 114% | viability [1, 28] 113% | viability [1, 31] 117% | viability [1, 32] 108%
active: viability [1, 13] 99.5% | viability [1, 14] 94.4% | viability [1, 17] 85.5% | viability [1, 18] 90.2% | viability [1, 21] 92% | viability [1, 22] 91.6% | viability [1, 25] 85.7% | viability [1, 26] 85.2% | viability [1, 29] 82.5% | viability [1, 30] 82% | viability [1, 33] 72% | viability [1, 34] 76.9%
